Jurkat NFkB inh – inhibitors of the PMA/ionomycin-induced NF-kB reporter in Jurkat cells; PMA/ionomycin-induced NF-kB luciferase reporter, luminescence; inhibition, % at 4 µM; 330,000 compounds, 0.53% hits; AID 435003; in the data active = inhibition above about 50%
NTR1 agonist – activates human neurotensin receptor 1; activation, % at 20 µM; NTR1-U2OS beta-arrestin-GFP spot imaging, agonist mode; 330,000 compounds, 0.17% hits;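 active = activation at or above 40% of the spot to cytoplasm intensity ratio, with at least 20 cells analyzed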
Mdm2 MdmX PPI – disrupts the human Mdm2-MdmX interaction. O15151+Q00987. SaOS-2 split-luciferase Mdm2/MdmX complementation, luminescence. inhibition, % at 8 µM. 330,000 compounds, 3% hits;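 active = inhibition of at least 50% at 8 µM in the primary screen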
Target sequence (O15151 whole entry, looked up): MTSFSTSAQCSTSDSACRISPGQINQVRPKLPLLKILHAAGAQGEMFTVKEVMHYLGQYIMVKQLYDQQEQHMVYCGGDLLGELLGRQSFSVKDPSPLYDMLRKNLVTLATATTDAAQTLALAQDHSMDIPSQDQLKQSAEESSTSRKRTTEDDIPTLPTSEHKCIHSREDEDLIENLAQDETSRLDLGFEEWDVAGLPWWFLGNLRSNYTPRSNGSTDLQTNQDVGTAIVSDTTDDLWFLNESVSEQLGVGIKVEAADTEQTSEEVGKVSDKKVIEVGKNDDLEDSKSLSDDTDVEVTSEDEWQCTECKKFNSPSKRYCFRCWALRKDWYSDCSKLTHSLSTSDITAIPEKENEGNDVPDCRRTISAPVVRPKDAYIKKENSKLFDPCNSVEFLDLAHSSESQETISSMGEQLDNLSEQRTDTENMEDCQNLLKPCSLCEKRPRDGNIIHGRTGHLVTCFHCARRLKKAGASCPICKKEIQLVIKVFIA
Target sequence (Q00987 whole entry, looked up): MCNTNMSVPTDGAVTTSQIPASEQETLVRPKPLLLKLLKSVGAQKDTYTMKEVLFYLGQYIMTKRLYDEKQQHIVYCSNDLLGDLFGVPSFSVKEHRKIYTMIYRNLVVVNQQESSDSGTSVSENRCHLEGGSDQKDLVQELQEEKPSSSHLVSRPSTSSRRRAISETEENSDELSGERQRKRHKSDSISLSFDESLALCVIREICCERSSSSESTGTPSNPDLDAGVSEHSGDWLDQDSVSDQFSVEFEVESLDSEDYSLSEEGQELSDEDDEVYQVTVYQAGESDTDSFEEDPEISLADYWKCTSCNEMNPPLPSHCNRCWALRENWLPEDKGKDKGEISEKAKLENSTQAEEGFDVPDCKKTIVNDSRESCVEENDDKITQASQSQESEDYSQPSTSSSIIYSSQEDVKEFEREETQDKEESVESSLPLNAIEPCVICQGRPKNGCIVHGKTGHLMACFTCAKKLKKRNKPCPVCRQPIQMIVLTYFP
A1 inh – inhibitors of the anti-apoptotic protein A1, read as caspase activation | MEF A1-2A-BIM cells, Caspase-Glo 3/7 luminescence, 3 h; percent of clofoctol response, vehicle zero | 330,000 compounds, 0.066% hits | caspase activation, % (no concentration beside the values) | AID 2462;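 active = over half of replicate activation scores above 10%, or exactly half above 10 with the replicate mean above 10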
697 NFkB inh – lowers PMA/ionomycin-induced NF-kB signal in 697 B cells | 697 B-cell NF-kB luciferase reporter, 16 h | inhibition, % at 4 µM | 330,000 compounds, 0.33% hits; in the data active = inhibition above about 35%
Beta apoptosis – beta cell apoptosis inhibition. AID 435005. 300,000 compounds, 0.8% hits. INS-1E cytokine-induced death, ATP luminescence, 48 h; percent of positive-control rescue, neutral wells zero. protection from apoptosis, % (test concentration not listed);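 active = Every replicate reaches about 75%, or at least half do and their mean reaches it too, limit read from the data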;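 note: higher means more ATP so stronger rescue from cytokine killing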
Mdm2-MdmX conf – human Mdm2/MdmX binding inhibition, confirmed. luminescent assay. shares compounds with Mdm2 MdmX PPI. 10,000 compounds, 55% hits. inhibition, % at 8 µM. AID 489028; in the data active = inhibition above about 40%
Full FLuc ctr – counter-screen for Mdm2/MdmX inhibitors: full-length luciferase. shares compounds with Mdm2 MdmX PPI. SaOS-2 full-length luciferase counterscreen, luminescence. inhibition, % at 8 µM. 6,200 compounds, 77% hits;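 active = mean inhibition at 8 µM reaching about 37%, which flags the compound as non-specific, limit read from the data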;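 note: p53-null SaOS-2 cells with luciferase driven by a doxycycline-inducible promoter; compound on cells about two nights before reading with doxycycline added after day one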
A number is an active result; . = inactive; / = not tested or not shown. Shown are actives, neighbours in structure and some others; about 3.8% of the full set was active somewhere.

SMILES	Jurkat NFkB inh	NTR1 agonist	Mdm2 MdmX PPI	A1 inh	697 NFkB inh	Beta apoptosis	Mdm2-MdmX conf	Full FLuc ctr
O=C(C1CC1)N1CCc2cc(S(=O)(=O)N3CCN(c4ccccc4)CC3)ccc21	.	.	.	.	.	.	/	/
CCc1ccc(NC(=O)C2=CC(c3cccs3)=NS(=O)(=O)N2C)cc1	.	.	72	.	.	.	57	44
Cc1ccc(C)c(Nc2cc(C)nc(-c3ccccc3O)n2)c1	.	.	58.7	.	.	.	61.8	49.0
Cc1cc(C)c(NC(=S)NC(NC(=O)c2ccccc2)C(Cl)(Cl)Cl)c(C)c1 (centres undefined)	.	.	.	.	.	.	/	/
C=CCN=C1S/C(=C\N(C)C)C(=O)N1S(=O)(=O)c1ccc(C)cc1	.	.	.	.	.	.	/	/
Cc1cccc(Nc2nc(N)c([N+](=O)[O-])c(NCc3ccccc3)n2)c1	.	.	52	.	.	/	.	/
Cc1cc(C)c(S(=O)(=O)N2CCN(c3ccccc3)CC2)c(C)c1	.	.	.	.	.	/	/	/

Source: PubChem BioAssay
